molecular target: AgAbp1; test: SPOT peptide array binding signal intensity (averaged, normalized) (arbitrary units (background-subtracted, floor 0; scale differs between SH3 domains)); higher = stronger binding of the SH3 domain to the peptide
Procedure, shortened: (§1)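 GST-fused SH3 domains, from four yeast species, were produced in E. coli BL21(DE3) and captured on glutathione Sepharose. Membranes of cellulose carrying synthetic 15-mer peptides, in which cysteines had been replaced by serines, were exposed to each domain at 10 μg/ml overnight at 4°C in TBS-based blocking buffer. After anti-GST antibody, an HRP anti-mouse secondary and luminol, spots were imaged and quantified using Genespotter. Binding signal is normalized and background-subtracted spot intensity, averaged over replicates, in arbitrary units that differ between domains.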

Binder	SPOT peptide array binding signal intensity
KNPRRQLQIPRQQPS	242
HPRFVSPRIPSRIVK	258

molecular target: AgBbc1; test: as above
Procedure, shortened: as §1

Binder	SPOT peptide array binding signal intensity
KNPRRQLQIPRQQPS	60.8
HPRFVSPRIPSRIVK	502

molecular target: AgBem1-D1; test: as above
Procedure, shortened: as §1

Binder	SPOT peptide array binding signal intensity
KNPRRQLQIPRQQPS	73
HPRFVSPRIPSRIVK	182

molecular target: AgBzz1-D1; test: as above
Procedure, shortened: as §1

Binder	SPOT peptide array binding signal intensity
KNPRRQLQIPRQQPS	77
HPRFVSPRIPSRIVK	185

molecular target: AgBzz1-D2; test: as above
Procedure, shortened: as §1

Binder	SPOT peptide array binding signal intensity
KNPRRQLQIPRQQPS	44
HPRFVSPRIPSRIVK	23.5

molecular target: AgCyk3; test: as above
Procedure, shortened: as §1

Binder	SPOT peptide array binding signal intensity
KNPRRQLQIPRQQPS	≤ 0
HPRFVSPRIPSRIVK	1

molecular target: AgFus1; test: as above
Procedure, shortened: as §1

Binder	SPOT peptide array binding signal intensity
KNPRRQLQIPRQQPS	9.5
HPRFVSPRIPSRIVK	239

molecular target: AgHof1; test: as above
Procedure, shortened: as §1

Binder	SPOT peptide array binding signal intensity
KNPRRQLQIPRQQPS	55.8
HPRFVSPRIPSRIVK	116

molecular target: AgHse1; test: as above
Procedure, shortened: as §1

Binder	SPOT peptide array binding signal intensity
KNPRRQLQIPRQQPS	142
HPRFVSPRIPSRIVK	176

molecular target: AgLsb1; test: as above
Procedure, shortened: as §1

Binder	SPOT peptide array binding signal intensity
KNPRRQLQIPRQQPS	100
HPRFVSPRIPSRIVK	138

molecular target: AgLsb4; test: as above
Procedure, shortened: as §1

Binder	SPOT peptide array binding signal intensity
KNPRRQLQIPRQQPS	25
HPRFVSPRIPSRIVK	28

molecular target: AgMyo5; test: as above
Procedure, shortened: as §1

Binder	SPOT peptide array binding signal intensity
KNPRRQLQIPRQQPS	7
HPRFVSPRIPSRIVK	11

molecular target: AgNbp2; test: as above
Procedure, shortened: as §1

Binder	SPOT peptide array binding signal intensity
KNPRRQLQIPRQQPS	16.5
HPRFVSPRIPSRIVK	390

molecular target: AgRvs167; test: as above
Procedure, shortened: as §1

Binder	SPOT peptide array binding signal intensity
KNPRRQLQIPRQQPS	2.67
HPRFVSPRIPSRIVK	12.3

molecular target: AgSho1; test: as above
Procedure, shortened: as §1

Binder	SPOT peptide array binding signal intensity
KNPRRQLQIPRQQPS	≤ 0
HPRFVSPRIPSRIVK	13

molecular target: AgSla1-D1-D2; test: as above
Procedure, shortened: as §1

Binder	SPOT peptide array binding signal intensity
KNPRRQLQIPRQQPS	44
HPRFVSPRIPSRIVK	62.5

molecular target: AgSla1-D3; test: as above
Procedure, shortened: as §1

Binder	SPOT peptide array binding signal intensity
KNPRRQLQIPRQQPS	2.5
HPRFVSPRIPSRIVK	32.5

molecular target: CaAbp1-D1; test: as above
Procedure, shortened: as §1

Binder	SPOT peptide array binding signal intensity
KNPRRQLQIPRQQPS	728
HPRFVSPRIPSRIVK	322

molecular target: CaAbp1-D2; test: as above
Procedure, shortened: as §1

Binder	SPOT peptide array binding signal intensity
KNPRRQLQIPRQQPS	464
HPRFVSPRIPSRIVK	83.5

molecular target: CaBbc1; test: as above
Procedure, shortened: as §1

Binder	SPOT peptide array binding signal intensity
KNPRRQLQIPRQQPS	218
HPRFVSPRIPSRIVK	1520

molecular target: CaBem1-D1; test: as above
Procedure, shortened: as §1

Binder	SPOT peptide array binding signal intensity
KNPRRQLQIPRQQPS	73
HPRFVSPRIPSRIVK	226

molecular target: CaBzz1-D1; test: as above
Procedure, shortened: as §1

Binder	SPOT peptide array binding signal intensity
KNPRRQLQIPRQQPS	84
HPRFVSPRIPSRIVK	255

molecular target: CaBzz1-D2; test: as above
Procedure, shortened: as §1

Binder	SPOT peptide array binding signal intensity
KNPRRQLQIPRQQPS	42
HPRFVSPRIPSRIVK	149

molecular target: CaCyk3; test: as above
Procedure, shortened: as §1

Binder	SPOT peptide array binding signal intensity
KNPRRQLQIPRQQPS	7
HPRFVSPRIPSRIVK	17

molecular target: CaFus1; test: as above
Procedure, shortened: as §1

Binder	SPOT peptide array binding signal intensity
KNPRRQLQIPRQQPS	208
HPRFVSPRIPSRIVK	373

molecular target: CaHof1; test: as above
Procedure, shortened: as §1

Binder	SPOT peptide array binding signal intensity
KNPRRQLQIPRQQPS	≤ 0
HPRFVSPRIPSRIVK	2

molecular target: CaHse1; test: as above
Procedure, shortened: as §1

Binder	SPOT peptide array binding signal intensity
KNPRRQLQIPRQQPS	1
HPRFVSPRIPSRIVK	25

molecular target: CaLsb1; test: as above
Procedure, shortened: as §1

Binder	SPOT peptide array binding signal intensity
KNPRRQLQIPRQQPS	0.5
HPRFVSPRIPSRIVK	1

molecular target: CaLsb4; test: as above
Procedure, shortened: as §1

Binder	SPOT peptide array binding signal intensity
KNPRRQLQIPRQQPS	51.5
HPRFVSPRIPSRIVK	933

molecular target: CaMyo5; test: as above
Procedure, shortened: as §1

Binder	SPOT peptide array binding signal intensity
KNPRRQLQIPRQQPS	5
HPRFVSPRIPSRIVK	13.8

molecular target: CaNbp2; test: as above
Procedure, shortened: as §1

Binder	SPOT peptide array binding signal intensity
KNPRRQLQIPRQQPS	333
HPRFVSPRIPSRIVK	428

molecular target: CaRvs167; test: as above
Procedure, shortened: as §1

Binder	SPOT peptide array binding signal intensity
KNPRRQLQIPRQQPS	12
HPRFVSPRIPSRIVK	230

molecular target: CaRvs167-3; test: as above
Procedure, shortened: as §1

Binder	SPOT peptide array binding signal intensity
KNPRRQLQIPRQQPS	11.8
HPRFVSPRIPSRIVK	5.75

molecular target: CaSho1; test: as above
Procedure, shortened: as §1

Binder	SPOT peptide array binding signal intensity
KNPRRQLQIPRQQPS	47.5
HPRFVSPRIPSRIVK	170

molecular target: CaSla1-D1-D2; test: as above
Procedure, shortened: as §1

Binder	SPOT peptide array binding signal intensity
KNPRRQLQIPRQQPS	148
HPRFVSPRIPSRIVK	736

molecular target: CaSla1-D3; test: as above
Procedure, shortened: as §1

Binder	SPOT peptide array binding signal intensity
KNPRRQLQIPRQQPS	1.25
HPRFVSPRIPSRIVK	11.5

molecular target: ScAbp1; test: as above
Procedure, shortened: as §1

Binder	SPOT peptide array binding signal intensity
KNPRRQLQIPRQQPS	146
HPRFVSPRIPSRIVK	238

molecular target: ScBbc1; test: as above
Procedure, shortened: as §1

Binder	SPOT peptide array binding signal intensity
KNPRRQLQIPRQQPS	7.25
HPRFVSPRIPSRIVK	283

molecular target: ScBem1-D1; test: as above
Procedure, shortened: as §1

Binder	SPOT peptide array binding signal intensity
KNPRRQLQIPRQQPS	29
HPRFVSPRIPSRIVK	21.5

molecular target: ScBzz1-D1; test: as above
Procedure, shortened: as §1

Binder	SPOT peptide array binding signal intensity
KNPRRQLQIPRQQPS	47.5
HPRFVSPRIPSRIVK	62

molecular target: ScBzz1-D2; test: as above
Procedure, shortened: as §1

Binder	SPOT peptide array binding signal intensity
KNPRRQLQIPRQQPS	8
HPRFVSPRIPSRIVK	73.5

molecular target: ScCyk3; test: as above
Procedure, shortened: as §1

Binder	SPOT peptide array binding signal intensity
KNPRRQLQIPRQQPS	15
HPRFVSPRIPSRIVK	12

molecular target: ScFus1; test: as above
Procedure, shortened: as §1

Binder	SPOT peptide array binding signal intensity
KNPRRQLQIPRQQPS	98
HPRFVSPRIPSRIVK	147

molecular target: ScHof1; test: as above
Procedure, shortened: as §1

Binder	SPOT peptide array binding signal intensity
KNPRRQLQIPRQQPS	0.75
HPRFVSPRIPSRIVK	8.75

molecular target: ScHse1; test: as above
Procedure, shortened: as §1

Binder	SPOT peptide array binding signal intensity
KNPRRQLQIPRQQPS	527
HPRFVSPRIPSRIVK	820

molecular target: ScLsb1; test: as above
Procedure, shortened: as §1

Binder	SPOT peptide array binding signal intensity
KNPRRQLQIPRQQPS	162
HPRFVSPRIPSRIVK	531

molecular target: ScLsb2; test: as above
Procedure, shortened: as §1

Binder	SPOT peptide array binding signal intensity
KNPRRQLQIPRQQPS	2
HPRFVSPRIPSRIVK	694

molecular target: ScLsb3; test: as above
Procedure, shortened: as §1

Binder	SPOT peptide array binding signal intensity
KNPRRQLQIPRQQPS	132
HPRFVSPRIPSRIVK	2050

molecular target: ScLsb4; test: as above
Procedure, shortened: as §1

Binder	SPOT peptide array binding signal intensity
KNPRRQLQIPRQQPS	12
HPRFVSPRIPSRIVK	114

molecular target: ScMyo3; test: as above
Procedure, shortened: as §1

Binder	SPOT peptide array binding signal intensity
KNPRRQLQIPRQQPS	2
HPRFVSPRIPSRIVK	27

molecular target: ScMyo5; test: as above
Procedure, shortened: as §1

Binder	SPOT peptide array binding signal intensity
KNPRRQLQIPRQQPS	1
HPRFVSPRIPSRIVK	32.5

molecular target: ScNbp2; test: as above
Procedure, shortened: as §1

Binder	SPOT peptide array binding signal intensity
KNPRRQLQIPRQQPS	173
HPRFVSPRIPSRIVK	510

molecular target: ScPex13; test: as above
Procedure, shortened: as §1

Binder	SPOT peptide array binding signal intensity
KNPRRQLQIPRQQPS	≤ 0
HPRFVSPRIPSRIVK	86.2

molecular target: ScRvs167; test: as above
Procedure, shortened: as §1

Binder	SPOT peptide array binding signal intensity
KNPRRQLQIPRQQPS	13.5
HPRFVSPRIPSRIVK	820

molecular target: ScSho1; test: as above
Procedure, shortened: as §1

Binder	SPOT peptide array binding signal intensity
KNPRRQLQIPRQQPS	95
HPRFVSPRIPSRIVK	256

molecular target: ScSla1-D1-D2; test: as above
Procedure, shortened: as §1

Binder	SPOT peptide array binding signal intensity
KNPRRQLQIPRQQPS	442
HPRFVSPRIPSRIVK	720

molecular target: ScSla1-D3; test: as above
Procedure, shortened: as §1

Binder	SPOT peptide array binding signal intensity
KNPRRQLQIPRQQPS	21
HPRFVSPRIPSRIVK	36

molecular target: SpAbp1-D1; test: as above
Procedure, shortened: as §1

Binder	SPOT peptide array binding signal intensity
KNPRRQLQIPRQQPS	306
HPRFVSPRIPSRIVK	180

molecular target: SpBbc1; test: as above
Procedure, shortened: as §1

Binder	SPOT peptide array binding signal intensity
KNPRRQLQIPRQQPS	1
HPRFVSPRIPSRIVK	19

molecular target: SpBzz1-D1; test: as above
Procedure, shortened: as §1

Binder	SPOT peptide array binding signal intensity
KNPRRQLQIPRQQPS	240
HPRFVSPRIPSRIVK	350

molecular target: SpBzz1-D2; test: as above
Procedure, shortened: as §1

Binder	SPOT peptide array binding signal intensity
HPRFVSPRIPSRIVK	1

molecular target: SpCyk3; test: as above
Procedure, shortened: as §1

Binder	SPOT peptide array binding signal intensity
HPRFVSPRIPSRIVK	4

molecular target: SpHof1; test: as above
Procedure, shortened: as §1

Binder	SPOT peptide array binding signal intensity
HPRFVSPRIPSRIVK	145

molecular target: SpHof1-2; test: as above
Procedure, shortened: as §1

Binder	SPOT peptide array binding signal intensity
HPRFVSPRIPSRIVK	15.8

molecular target: SpHof1-3; test: as above
Procedure, shortened: as §1

Binder	SPOT peptide array binding signal intensity
HPRFVSPRIPSRIVK	295

molecular target: SpHse1; test: as above
Procedure, shortened: as §1

Binder	SPOT peptide array binding signal intensity
HPRFVSPRIPSRIVK	318

molecular target: SpLsb1; test: as above
Procedure, shortened: as §1

Binder	SPOT peptide array binding signal intensity
HPRFVSPRIPSRIVK	1380

molecular target: SpLsb4; test: as above
Procedure, shortened: as §1

Binder	SPOT peptide array binding signal intensity
HPRFVSPRIPSRIVK	2670

molecular target: SpMyo1; test: as above
Procedure, shortened: as §1

Binder	SPOT peptide array binding signal intensity
HPRFVSPRIPSRIVK	49

molecular target: SpNbp2; test: as above
Procedure, shortened: as §1

Binder	SPOT peptide array binding signal intensity
HPRFVSPRIPSRIVK	78.5

molecular target: SpPex13; test: as above
Procedure, shortened: as §1

Binder	SPOT peptide array binding signal intensity
HPRFVSPRIPSRIVK	32

molecular target: SpRvs167; test: as above
Procedure, shortened: as §1

Binder	SPOT peptide array binding signal intensity
HPRFVSPRIPSRIVK	254

molecular target: SpSla1-D1-D2; test: as above
Procedure, shortened: as §1

Binder	SPOT peptide array binding signal intensity
HPRFVSPRIPSRIVK	1.5

molecular target: SpSla1-D3; test: as above
Procedure, shortened: as §1

Binder	SPOT peptide array binding signal intensity
HPRFVSPRIPSRIVK	11
